Data published in PubChem BioAssay AID1159580 (chemical genetic matrix, 2015).
Among all 5,500 compounds or so, about 2,000 (36%) were called active. Another 18% or so got no clear call; they are omitted. The list shows a part of the results. Values without a mark were called inactive. Cut-off read from the data, not from the text of the source: active = normalized growth mostly below about 0.91 (no sharp cut-off); inconclusive = no clear call, values can overlap the other calls; inactive = mostly above about 0.92.

Experiment: chemical genetic growth profiling, strain panel (AID 1159580);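 note: tested at 20 µM; growth read once vehicle control cultures reached saturation at 30 °C; 1 = growth at the plate median or of vehicle wells; lower values mean less growth of the strain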
Settings: growth OD
[1] = S. cerevisiae deletion strains, locus YDL101C, strain DUN1, active compounds read low
[2] = S. cerevisiae deletion strains, locus YHR030C, strain SLT2, active compounds read low

In the case of `S=C(NNC(=S)NC1CC2C=CC1C2)Nc1ccc(Br)c(Cl)c1` (configuration not stated), the normalized growth (S. cerevisiae deletion strains, locus YAR019C, strain CDC15, active compounds read low) is reported as 0.981, the normalized growth (S. cerevisiae deletion strains, locus YBL105C, strain PKC1, active compounds read low) is reported as 0.987 and the normalized growth (S. cerevisiae deletion strains, locus YBR135W, strain CKS1, active compounds read low) is reported as 0.986. The normalized growth (S. cerevisiae deletion strains, locus YBR136W, strain MEC1, active compounds read low) was 0.976, the normalized growth (S. cerevisiae deletion strains, locus YBR160W, strain CDC28, active compounds read low) was 0.984 and the normalized growth (S. cerevisiae deletion strains, locus YDL017W, strain CDC7, active compounds read low) was 0.986. It also gave a normalized growth (S. cerevisiae deletion strains, locus YDL028C, strain MPS1, active compounds read low) of 0.979, a normalized growth [1] of 0.989 and a normalized growth (S. cerevisiae deletion strains, locus YDL108W, strain KIN28, active compounds read low) of 0.989. The normalized growth (S. cerevisiae deletion strains, locus YDL132W, strain cdc53, active compounds read low) was 0.987, the normalized growth (S. cerevisiae deletion strains, locus YDL214C, strain PRR2, active compounds read low) was 0.948 and the normalized growth (S. cerevisiae deletion strains, locus YDR052C, strain DBF4, active compounds read low) was 0.994. For the same compound, the normalized growth (S. cerevisiae deletion strains, locus YDR054C, strain cdc34, active compounds read low) was 0.976, the normalized growth (S. cerevisiae deletion strains, locus YDR226W, strain ADK1, active compounds read low) was 0.982 and the normalized growth (S. cerevisiae deletion strains, locus YDR477W, strain SNF1, active compounds read low) was 0.932. It also gave a normalized growth (S. cerevisiae deletion strains, locus YER123W, strain YCK3, active compounds read low) of 0.931, a normalized growth (S. cerevisiae deletion strains, locus YER133W, strain GLC7, active compounds read low) of 0.922 and a normalized growth (S. cerevisiae deletion strains, locus YFL009W, strain cdc4, active compounds read low) of 0.98. For the same compound, the normalized growth (S. cerevisiae deletion strains, locus YFL029C, strain CAK1, active compounds read low) was 0.982, the normalized growth (S. cerevisiae deletion strains, locus YFR003C, strain YPI1, active compounds read low) was 0.985 and the normalized growth (S. cerevisiae deletion strains, locus YFR019W, strain FAB1, active compounds read low) was 0.993. It also gave a normalized growth (S. cerevisiae deletion strains, locus YFR028C, strain CDC14, active compounds read low) of 0.986, a normalized growth (S. cerevisiae deletion strains, locus YGR040W, strain KSS1, active compounds read low) of 0.939 and a normalized growth (S. cerevisiae deletion strains, locus YGR052W, strain FMP48, active compounds read low) of 0.954. The normalized growth (S. cerevisiae deletion strains, locus YGR092W, strain DBF2, active compounds read low) was 0.922, the normalized growth [2] was 0.889 and the normalized growth (S. cerevisiae deletion strains, locus YHR079C, strain IRE1, active compounds read low) was 0.954. For the same compound, the normalized growth (S. cerevisiae deletion strains, locus YHR082C, strain KSP1, active compounds read low) was 1.03, the normalized growth (S. cerevisiae deletion strains, locus YHR205W, strain SCH9, active compounds read low) was 0.972 and the normalized growth (S. cerevisiae deletion strains, locus YIL147C, strain SLN1, active compounds read low) was 0.983. The normalized growth (S. cerevisiae deletion strains, locus YJL095W, strain BCK1, active compounds read low) was 0.927, the normalized growth (S. cerevisiae deletion strains, locus YJL128C, strain PBS2, active compounds read low) was 0.943 and the normalized growth (S. cerevisiae deletion strains, locus YJL157C, strain FAR1, active compounds read low) was 0.927. It also gave a normalized growth (S. cerevisiae deletion strains, locus YJR016C, strain ILV3, active compounds read low) of 0.984, a normalized growth (S. cerevisiae deletion strains, locus YJR066W, strain TOR1 (second series), active compounds read low) of 0.972 and a normalized growth (S. cerevisiae deletion strains, locus YJR066W, strain TOR1, active compounds read low) of 1.05. The normalized growth (S. cerevisiae deletion strains, locus YKL048C, strain ELM1, active compounds read low) was 0.982, the normalized growth (S. cerevisiae deletion strains, locus YKL067W, strain YNK1, active compounds read low) was 0.94 and the normalized growth (S. cerevisiae deletion strains, locus YKL101W, strain HSL1, active compounds read low) was 0.961. The normalized growth (S. cerevisiae deletion strains, locus YKL193C, strain SDS22, active compounds read low) was 0.975, the normalized growth (S. cerevisiae deletion strains, locus YKL203C, strain TOR2, active compounds read low) was 0.994 and the normalized growth (S. cerevisiae deletion strains, locus YLR113W, strain HOG1, active compounds read low) was 0.896. It also gave a normalized growth (S. cerevisiae deletion strains, locus YLR133W, strain CKI1, active compounds read low) of 0.959, a normalized growth (S. cerevisiae deletion strains, locus YLR403W, strain SFP1, active compounds read low) of 0.939 and a normalized growth (S. cerevisiae deletion strains, locus YML070W, strain DAK1, active compounds read low) of 0.942. For the same compound, the normalized growth (S. cerevisiae deletion strains, locus YMR001C, strain CDC5, active compounds read low) was 0.984, the normalized growth (S. cerevisiae deletion strains, locus YMR205C, strain PFK2 (second series), active compounds read low) was 0.957 and the normalized growth (S. cerevisiae deletion strains, locus YMR277W, strain FCP1, active compounds read low) was 0.983. For the same compound, the normalized growth (S. cerevisiae deletion strains, locus YNL006W, strain LST8, active compounds read low) was 0.984, the normalized growth (S. cerevisiae deletion strains, locus YNL020C, strain ARK1, active compounds read low) was 0.952 and the normalized growth (S. cerevisiae deletion strains, locus YNL161W, strain CBK1, active compounds read low) was 0.982. It also gave a normalized growth (S. cerevisiae deletion strains, locus YNL183C, strain NPR1, active compounds read low) of 1.04, a normalized growth (S. cerevisiae deletion strains, locus YNL207W, strain RIO2, active compounds read low) of 0.977 and a normalized growth (S. cerevisiae deletion strains, locus YNL222W, strain SSU72, active compounds read low) of 0.991. For the same compound, the normalized growth (S. cerevisiae deletion strains, locus YNL307C, strain MCK1 (second series), active compounds read low) was 0.956, the normalized growth (S. cerevisiae deletion strains, locus YOL078W, strain AVO1, active compounds read low) was 0.984 and the normalized growth (S. cerevisiae deletion strains, locus YOL136C, strain PFK27, active compounds read low) was 0.964. For the same compound, the normalized growth (S. cerevisiae deletion strains, locus YOR061W, strain CKA2, active compounds read low) was 0.947, the normalized growth (S. cerevisiae deletion strains, locus YOR119C, strain RIO1, active compounds read low) was 0.994 and the normalized growth (S. cerevisiae deletion strains, locus YOR231W, strain MKK1, active compounds read low) was 0.963. The normalized growth (S. cerevisiae deletion strains, locus YOR329C, strain SCD5, active compounds read low) was 0.993, the normalized growth (S. cerevisiae deletion strains, locus YPL031C, strain PHO85, active compounds read low) was 0.928 and the normalized growth (S. cerevisiae deletion strains, locus YPL153C, strain RAD53, active compounds read low) was 0.932. For the same compound, the normalized growth (S. cerevisiae deletion strains, locus YPL204W, strain HRR25, active compounds read low) was 0.939, the normalized growth (S. cerevisiae deletion strains, locus YPL209C, strain IPL1, active compounds read low) was 0.986 and the normalized growth (S. cerevisiae deletion strains, locus YPL256C, strain CLN2, active compounds read low) was 0.987. For the same compound, the normalized growth (S. cerevisiae deletion strains, locus YPR025C, strain CCL1, active compounds read low) was 0.987, the normalized growth (S. cerevisiae deletion strains, locus YPR106W, strain ISR1, active compounds read low) was 0.981 and the normalized growth (S. cerevisiae deletion strains, locus YPR111W, strain DBF20, active compounds read low) was 0.983. For the same compound, the normalized growth (S. cerevisiae deletion strains, strain NNK1, active compounds read low) was 0.983 and the normalized growth (S. cerevisiae deletion strains, strain TSCII, active compounds read low) was 0.985.
In the case of `Cc1cccc(NC(=S)NC2CC3C=CC2C3)c1` (configuration not stated), the normalized growth (S. cerevisiae deletion strains, locus YAL013W, strain DEP1, active compounds read low) is reported as 0.939, the normalized growth (S. cerevisiae deletion strains, locus YBR229C, strain ROT2, active compounds read low) is reported as 0.998 and the normalized growth (S. cerevisiae deletion strains, locus YCL061C, strain MRC1, active compounds read low) is reported as 0.979. The normalized growth [1] was 0.985, the normalized growth (S. cerevisiae deletion strains, locus YDL134C, strain PPH21, active compounds read low) was 0.904 (active) and the normalized growth (S. cerevisiae deletion strains, locus YDR150W, strain NUM1, active compounds read low) was 1.01. The normalized growth (S. cerevisiae deletion strains, locus YEL061C, strain CIN8, active compounds read low) was 0.905 (active), the normalized growth (S. cerevisiae deletion strains, locus YGR078C, strain PAC10, active compounds read low) was 0.978 and the normalized growth (S. cerevisiae deletion strains, locus YGR229C, strain SMI1, active compounds read low) was 0.987. The normalized growth [2] was 0.91, the normalized growth (S. cerevisiae deletion strains, locus YHR087W, strain rtc3, active compounds read low) was 1.02 and the normalized growth (S. cerevisiae deletion strains, locus YJR043C, strain POL32, active compounds read low) was 0.926. For the same compound, the normalized growth (S. cerevisiae deletion strains, locus YJR075W, strain HOC1, active compounds read low) was 0.994, the normalized growth (S. cerevisiae deletion strains, locus YLR039C, strain RIC1, active compounds read low) was 0.685 (active) and the normalized growth (S. cerevisiae deletion strains, locus YLR058C, strain SHM2 (second series), active compounds read low) was 0.993. For the same compound, the normalized growth (S. cerevisiae deletion strains, locus YLR085C, strain ARP6, active compounds read low) was 0.435 (active), the normalized growth (S. cerevisiae deletion strains, locus YLR262C, strain YPT6, active compounds read low) was 0.825 and the normalized growth (S. cerevisiae deletion strains, locus YML094W, strain GIM5, active compounds read low) was 0.882. For the same compound, the normalized growth (S. cerevisiae deletion strains, locus YMR219W, strain ESC1, active compounds read low) was 0.984, the normalized growth (S. cerevisiae deletion strains, locus YMR263W, strain SAP30, active compounds read low) was 0.949 and the normalized growth (S. cerevisiae deletion strains, locus YMR307W, strain GAS1, active compounds read low) was 0.688. The normalized growth (S. cerevisiae deletion strains, locus YNL128W, strain TEP1, active compounds read low) was 0.977, the normalized growth (S. cerevisiae deletion strains, locus YNL153C, strain GIM3, active compounds read low) was 0.98 and the normalized growth (S. cerevisiae deletion strains, locus YNL298W, strain CLA4 (second series), active compounds read low) was 0.85. For the same compound, the normalized growth (S. cerevisiae deletion strains, locus YNL322C, strain KRE1, active compounds read low) was 0.993, the normalized growth (S. cerevisiae deletion strains, locus YNR030W, strain Alg12, active compounds read low) was 0.897 and the normalized growth (S. cerevisiae deletion strains, locus YOL006C, strain TOP1, active compounds read low) was 0.182 (active). It also gave a normalized growth (S. cerevisiae deletion strains, locus YPL055C, strain LGE1, active compounds read low) of 0.913, a normalized growth (S. cerevisiae deletion strains, locus YPL241C, strain CIN2, active compounds read low) of 0.91 and a normalized growth (S. cerevisiae deletion strains, locus YPR135W, strain CTF4, active compounds read low) of 0.814. It also gave a normalized growth (S. cerevisiae strains, strain wild type, active compounds read low) of 0.927.
